From ChEMBL document CHEMBL3988442, “University of Dundee, Small-Polar-MMV Screening Library” (2021) come the findings set out here.

Structures are written as SMILES. For part of these data: Measured potencies and affinities stand elsewhere.

What all share (parameters): scale not given: direction of the effect not stated beside the values
In experiment [1] the target is Protein translocase subunit SecA (Escherichia coli (strain K12)) (UniProt P10408). The experiment in a line: Assay to Identify E. coli SecA ATPase Inhibitors. Type of experiment: functional. The conditions noted are these: 30 µM.
Sequence of Protein translocase subunit SecA (Escherichia coli (strain K12)) (P10408 whole entry): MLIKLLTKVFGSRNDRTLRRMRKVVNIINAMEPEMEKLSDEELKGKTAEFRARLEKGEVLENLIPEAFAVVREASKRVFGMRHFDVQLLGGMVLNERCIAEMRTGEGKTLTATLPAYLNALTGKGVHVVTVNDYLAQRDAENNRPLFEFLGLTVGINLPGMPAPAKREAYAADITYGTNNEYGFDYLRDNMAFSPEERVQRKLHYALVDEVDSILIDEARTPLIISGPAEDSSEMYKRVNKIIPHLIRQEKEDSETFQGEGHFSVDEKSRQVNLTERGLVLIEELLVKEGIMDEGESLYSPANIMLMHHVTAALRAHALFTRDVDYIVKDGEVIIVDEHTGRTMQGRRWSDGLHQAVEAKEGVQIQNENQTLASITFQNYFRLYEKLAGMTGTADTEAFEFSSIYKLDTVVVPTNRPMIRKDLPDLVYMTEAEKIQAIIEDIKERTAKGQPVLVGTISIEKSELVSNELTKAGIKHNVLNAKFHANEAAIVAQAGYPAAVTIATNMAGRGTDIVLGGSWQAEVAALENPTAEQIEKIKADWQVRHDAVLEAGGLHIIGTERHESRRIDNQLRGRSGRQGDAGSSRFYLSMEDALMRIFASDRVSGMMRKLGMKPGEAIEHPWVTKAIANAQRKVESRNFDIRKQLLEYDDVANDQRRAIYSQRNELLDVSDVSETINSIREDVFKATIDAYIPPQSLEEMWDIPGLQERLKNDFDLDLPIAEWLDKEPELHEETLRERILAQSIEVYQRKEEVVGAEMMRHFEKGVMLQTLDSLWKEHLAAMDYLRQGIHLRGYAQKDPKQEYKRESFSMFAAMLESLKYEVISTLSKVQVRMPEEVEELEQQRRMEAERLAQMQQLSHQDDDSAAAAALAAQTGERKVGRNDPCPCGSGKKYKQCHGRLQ
Experiment [2] has as its target T1, Ubiquitin-activating enzyme e1, putative (Leishmania donovani (strain BPK282A1)) (UniProt E9BSI1).
T1 sequence (whole entry): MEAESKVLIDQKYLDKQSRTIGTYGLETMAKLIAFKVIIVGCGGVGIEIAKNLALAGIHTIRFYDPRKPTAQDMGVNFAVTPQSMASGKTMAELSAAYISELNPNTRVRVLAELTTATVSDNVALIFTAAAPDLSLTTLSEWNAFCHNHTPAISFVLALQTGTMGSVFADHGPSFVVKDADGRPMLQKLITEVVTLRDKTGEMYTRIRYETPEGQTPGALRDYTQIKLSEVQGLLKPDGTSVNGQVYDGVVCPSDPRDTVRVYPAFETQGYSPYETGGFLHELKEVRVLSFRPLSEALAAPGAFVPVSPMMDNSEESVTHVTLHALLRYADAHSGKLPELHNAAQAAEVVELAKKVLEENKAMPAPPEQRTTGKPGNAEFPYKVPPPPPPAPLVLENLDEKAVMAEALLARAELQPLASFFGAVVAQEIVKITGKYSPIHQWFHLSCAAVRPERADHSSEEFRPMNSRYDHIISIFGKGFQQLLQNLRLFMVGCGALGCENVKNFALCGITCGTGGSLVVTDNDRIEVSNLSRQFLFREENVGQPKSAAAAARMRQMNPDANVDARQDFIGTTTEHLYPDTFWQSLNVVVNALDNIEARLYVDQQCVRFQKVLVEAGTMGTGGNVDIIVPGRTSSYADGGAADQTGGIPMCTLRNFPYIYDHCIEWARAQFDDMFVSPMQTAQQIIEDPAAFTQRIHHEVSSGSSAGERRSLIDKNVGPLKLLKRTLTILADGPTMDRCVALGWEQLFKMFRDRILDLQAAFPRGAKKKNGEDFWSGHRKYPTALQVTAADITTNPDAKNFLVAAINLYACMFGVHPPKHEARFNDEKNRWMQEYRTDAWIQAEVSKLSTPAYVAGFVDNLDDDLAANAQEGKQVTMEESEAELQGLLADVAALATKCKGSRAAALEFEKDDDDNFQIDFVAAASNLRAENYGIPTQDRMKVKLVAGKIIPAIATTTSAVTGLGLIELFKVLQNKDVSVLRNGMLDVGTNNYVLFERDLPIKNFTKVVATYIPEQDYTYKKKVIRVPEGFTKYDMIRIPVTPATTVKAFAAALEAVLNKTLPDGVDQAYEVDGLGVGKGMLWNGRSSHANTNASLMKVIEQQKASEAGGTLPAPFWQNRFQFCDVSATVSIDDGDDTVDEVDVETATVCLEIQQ
The experiment in a line: Leishmania donovani Ubiquitin Activating Enzyme (LdE1). Type of experiment: functional. The conditions noted are these: 30 µM.

The target in experiment [3] is AMP-activated protein kinase, AMPK (Homo sapiens) (UniProt P54646+O43741+P54619+Q9UGJ0+Q9Y478+Q13131+Q9UGI9). The experiment in a line: AMP-dependent Kinase enzyme assay. An in vitro enzyme assay that detects ADP turnover that is directly proportional to AMPK activity. This uses naive AMPK that is activated during the assay with MK-8722. To be noted: 30 µM. Type of experiment: functional.

The target of experiment [4] is Sialic acid-binding Ig-like lectin 9 (Homo sapiens) (UniProt Q9Y336). As to the kind of experiment: Hs-Siglec9 ALPHAscreen SOP 20170721. To be noted: 10 µM.
Sequence of Sialic acid-binding Ig-like lectin 9 (Homo sapiens) (Q9Y336 whole entry): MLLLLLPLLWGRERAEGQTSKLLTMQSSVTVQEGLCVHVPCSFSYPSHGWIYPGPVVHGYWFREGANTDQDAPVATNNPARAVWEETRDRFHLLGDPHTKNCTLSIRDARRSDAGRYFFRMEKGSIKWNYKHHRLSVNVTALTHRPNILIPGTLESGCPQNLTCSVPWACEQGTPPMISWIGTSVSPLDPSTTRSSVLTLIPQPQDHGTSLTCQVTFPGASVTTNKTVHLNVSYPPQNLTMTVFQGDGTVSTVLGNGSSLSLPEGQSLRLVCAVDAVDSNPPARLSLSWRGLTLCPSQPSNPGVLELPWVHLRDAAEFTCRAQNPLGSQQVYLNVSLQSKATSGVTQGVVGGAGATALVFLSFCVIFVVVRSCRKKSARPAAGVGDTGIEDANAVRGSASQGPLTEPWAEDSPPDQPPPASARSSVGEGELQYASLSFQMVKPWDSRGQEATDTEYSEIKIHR
The subject of another experiment is Trypanosoma cruzi. The experiment in a line: Trypanosoma cruzi phosphomannomutase and mannose-1-phosphate guanylyltransferase assay. Type of experiment: functional. To be noted: 10 µM.
For experiment [5], the target named is T2, Arginase-2, mitochondrial (Homo sapiens) (UniProt P78540).
T2 sequence (whole entry): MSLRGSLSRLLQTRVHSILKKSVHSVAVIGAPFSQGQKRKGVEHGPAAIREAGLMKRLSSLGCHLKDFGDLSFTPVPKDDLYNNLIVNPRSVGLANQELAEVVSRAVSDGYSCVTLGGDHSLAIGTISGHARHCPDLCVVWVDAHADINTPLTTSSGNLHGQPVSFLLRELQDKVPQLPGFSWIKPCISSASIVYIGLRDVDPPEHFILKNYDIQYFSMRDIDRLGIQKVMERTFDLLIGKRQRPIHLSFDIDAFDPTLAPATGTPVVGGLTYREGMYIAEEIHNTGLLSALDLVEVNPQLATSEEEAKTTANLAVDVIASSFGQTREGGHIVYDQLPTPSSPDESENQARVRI
As to the kind of experiment: in vitro enzyme assay to detect the production of urea directly proportional to the activity of Arginase II. Note: in the data most compounds retested in dose-response had high values. Type of experiment: functional. To be noted: 33.3 µM.

Experiment [6] concerns the target T3, Proteasome subunit beta (Trypanosoma cruzi) (UniProt O96673).
T3 sequence (whole entry): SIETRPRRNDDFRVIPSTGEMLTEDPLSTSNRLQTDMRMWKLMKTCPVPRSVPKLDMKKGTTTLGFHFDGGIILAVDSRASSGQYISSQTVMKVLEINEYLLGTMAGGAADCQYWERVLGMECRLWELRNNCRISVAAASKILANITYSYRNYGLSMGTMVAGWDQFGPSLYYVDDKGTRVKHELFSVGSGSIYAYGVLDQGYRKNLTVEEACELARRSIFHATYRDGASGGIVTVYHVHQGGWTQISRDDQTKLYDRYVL
The experiment in a line: Trypanosoma cruzi proteasome chymotrypsin-like activity (TcProtChymo) assay. Note: in the data most compounds retested in dose-response had high values. The format is functional. To be noted: 9.37 µM.

The species named for another experiment is Homo sapiens. As to the kind of experiment: To identify inhibition of the IFN signalling (Jak-Stat) pathway via expression of an eGFP reporter gene under the control of an IFN-stimulated response element (ISRE) containing MxA promoter. Type of experiment: functional. The conditions noted are these: 30 µM. On the technique in general: In a reporter assay the amount or activity of a reporter protein is the signal.

In experiment [7] the target is T4, Tyrosyl-tRNA synthetase, putative (Trypanosoma cruzi (strain CL Brener)) (UniProt Q4DSP6).
T4 sequence (whole entry): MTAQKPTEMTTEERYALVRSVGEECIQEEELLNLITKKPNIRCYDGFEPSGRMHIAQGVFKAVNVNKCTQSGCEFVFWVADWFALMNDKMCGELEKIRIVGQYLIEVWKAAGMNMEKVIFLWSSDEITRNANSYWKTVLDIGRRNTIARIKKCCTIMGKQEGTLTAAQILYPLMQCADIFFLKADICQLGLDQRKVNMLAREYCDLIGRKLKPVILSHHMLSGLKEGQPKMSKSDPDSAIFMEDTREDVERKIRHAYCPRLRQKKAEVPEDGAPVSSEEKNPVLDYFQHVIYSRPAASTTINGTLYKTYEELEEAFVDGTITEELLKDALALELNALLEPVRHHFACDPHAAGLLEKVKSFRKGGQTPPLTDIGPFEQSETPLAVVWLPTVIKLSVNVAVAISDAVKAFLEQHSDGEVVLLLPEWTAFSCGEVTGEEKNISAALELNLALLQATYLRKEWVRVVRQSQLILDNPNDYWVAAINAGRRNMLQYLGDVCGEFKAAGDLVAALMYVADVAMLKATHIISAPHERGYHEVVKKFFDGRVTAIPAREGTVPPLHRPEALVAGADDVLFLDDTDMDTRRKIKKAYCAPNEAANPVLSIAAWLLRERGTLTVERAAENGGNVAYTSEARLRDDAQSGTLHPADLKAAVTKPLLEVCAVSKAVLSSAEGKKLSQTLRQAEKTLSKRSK
The experiment in a line: Trypanosoma cruzi tyrosyl tRNA synthetase (TcYRS) _High Tyrosine SOP. Note: in the data most compounds retested in dose-response had high values. The format is functional. The conditions noted are these: 30 µM.

For experiment [8], the target named is T4, Tyrosyl-tRNA synthetase, putative (Trypanosoma cruzi (strain CL Brener)). As to the kind of experiment: Trypanosoma cruzi tyrosyl tRNA synthetase (TcYRS) SOP. The conditions noted are these: 30 µM. The format is functional.
Experiment [9] deals with Chromo domain-containing protein 1 (Saccharomyces cerevisiae (strain ATCC 204508 / S288c) (Baker's yeast)) (UniProt P32657). As to the kind of experiment: ScCHD-1 Enzyme Inhibition Assay. Note: in the data most compounds retested in dose-response had high values. The format is functional. To be noted: 30 µM.
Sequence of Chromo domain-containing protein 1 (Saccharomyces cerevisiae (strain ATCC 204508 / S288c) (Baker's yeast)) (P32657 whole entry, the tested form may be a part): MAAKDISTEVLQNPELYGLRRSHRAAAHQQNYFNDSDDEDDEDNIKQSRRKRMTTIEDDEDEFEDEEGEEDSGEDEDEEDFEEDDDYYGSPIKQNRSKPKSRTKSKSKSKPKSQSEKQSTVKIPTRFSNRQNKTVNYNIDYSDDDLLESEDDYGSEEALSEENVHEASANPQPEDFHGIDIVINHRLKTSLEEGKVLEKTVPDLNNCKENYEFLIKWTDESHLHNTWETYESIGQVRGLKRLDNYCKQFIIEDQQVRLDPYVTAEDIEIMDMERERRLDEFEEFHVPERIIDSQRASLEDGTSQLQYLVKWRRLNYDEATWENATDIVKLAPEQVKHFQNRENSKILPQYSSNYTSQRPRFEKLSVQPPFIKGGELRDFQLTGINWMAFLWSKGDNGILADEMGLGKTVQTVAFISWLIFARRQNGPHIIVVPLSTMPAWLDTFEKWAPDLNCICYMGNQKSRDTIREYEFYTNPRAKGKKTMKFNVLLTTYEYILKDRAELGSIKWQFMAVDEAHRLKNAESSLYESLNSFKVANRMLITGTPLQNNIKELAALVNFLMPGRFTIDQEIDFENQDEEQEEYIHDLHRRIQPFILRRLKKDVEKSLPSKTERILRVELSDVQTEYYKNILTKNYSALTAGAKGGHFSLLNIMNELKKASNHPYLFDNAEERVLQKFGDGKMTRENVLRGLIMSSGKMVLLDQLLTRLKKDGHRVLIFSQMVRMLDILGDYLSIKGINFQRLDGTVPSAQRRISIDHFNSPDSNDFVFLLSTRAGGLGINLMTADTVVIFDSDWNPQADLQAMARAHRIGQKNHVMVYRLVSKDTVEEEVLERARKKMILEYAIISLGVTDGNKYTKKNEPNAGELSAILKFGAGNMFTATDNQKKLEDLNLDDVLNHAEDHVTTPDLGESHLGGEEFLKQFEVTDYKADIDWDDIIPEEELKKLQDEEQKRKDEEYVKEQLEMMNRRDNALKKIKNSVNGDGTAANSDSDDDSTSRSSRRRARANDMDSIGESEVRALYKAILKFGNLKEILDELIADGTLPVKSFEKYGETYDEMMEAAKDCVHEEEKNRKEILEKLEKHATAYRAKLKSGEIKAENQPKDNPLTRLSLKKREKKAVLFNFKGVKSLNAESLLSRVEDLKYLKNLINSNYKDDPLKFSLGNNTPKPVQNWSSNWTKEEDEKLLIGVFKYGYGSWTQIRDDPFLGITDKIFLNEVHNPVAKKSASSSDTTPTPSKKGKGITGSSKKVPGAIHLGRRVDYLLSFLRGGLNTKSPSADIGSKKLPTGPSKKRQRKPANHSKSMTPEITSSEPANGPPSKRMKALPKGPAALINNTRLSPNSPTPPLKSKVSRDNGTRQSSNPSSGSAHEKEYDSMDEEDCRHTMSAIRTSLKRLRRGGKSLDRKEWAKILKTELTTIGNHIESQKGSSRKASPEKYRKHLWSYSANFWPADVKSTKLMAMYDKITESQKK

Consider `CN(CC(=O)NC1(C#N)CCCC1)C1CCCN(c2cccnn2)C1` (centres undefined), for which the Percent Effect in experiment [1] was -3.01%; in experiment [2] it was 7.89%; in experiment [3], -63.6%; in experiment [4] it was 7.82%; with Trypanosoma cruzi it was 8.12%; in experiment [5], 2.16%. Moreover, the Percent Effect in experiment [6] was 11.6%; in the experiment filed under Homo sapiens, -30.1%; in experiment [7] it was 6.4%; in experiment [8], 18.5%; in experiment [9] it was -6.35%.
For the compound `c1ccc(-n2ncc(CNCC3CCCN3c3cccnn3)n2)cc1` (centres undefined), the Percent Effect is -3.03% in experiment [1]; -28.9% in [2]; -19.7% in experiment [3]; 8.84% in [4]; 11.7% with Trypanosoma cruzi; -5.4% in experiment [5]. The Percent Effect is -3.64% in experiment [6]; 6.81% in the experiment listed under Homo sapiens; 12.3% in experiment [7]; 18.5% in experiment [8]; 0.0713% in experiment [9].
In the case of `CC(=O)N1CCN(C(=O)c2cnn(-c3ccccc3Cl)c2)CC1`, the Percent Effect in experiment [1] is -5.95%; in [2], 21.6%; in [3], -7.37%; in experiment [4], 17.5%; with Trypanosoma cruzi it was 6.32%; in [5], -8.82%. Besides, the Percent Effect was 9.19% in experiment [6]; 13.8% in the experiment listed under Homo sapiens; 8.37% in experiment [7]; 18.5% in experiment [8]; -9.57% in experiment [9].
With `COc1cccc(CNCc2nnc3n2CC(C(F)(F)F)CC3)c1` (centres undefined), the Percent Effect was 0.608% in experiment [1]; -2.7% in experiment [2]; -0.757% in [3]; 8.38% in experiment [4]; 1.27% in the experiment on Trypanosoma cruzi; 45.4% in [5]. For the same compound, the Percent Effect in experiment [6] was 5.92%; in the experiment filed under Homo sapiens, 9.33%; in experiment [7], 6.45%; in experiment [8], 16.1%; in experiment [9] it was -13%.
In the case of `COCCNc1nc2c(c(NCc3ccncc3)n1)CCNCC2`, the Percent Effect in experiment [1] is 1.06%; in experiment [2], 0%; in [3], -4.61%; in experiment [4], 0.0545%; in the experiment with Trypanosoma cruzi it was 3.28%; in experiment [5], -3.81%. Besides, the Percent Effect is 13.8% in experiment [6]; 5.66% in the experiment listed under Homo sapiens; 5.82% in [7]; 7.32% in experiment [8]; -2.76% in experiment [9].
With `COc1cccc(C(=O)Nc2cc(CC(C)C)nn2C)c1`, the Percent Effect in experiment [1] is -4.81%; in experiment [2], -5.2%; in experiment [3] it was -7.56%; in [4] it was 6.82%; with Trypanosoma cruzi, 6.74%; in experiment [5], -6.41%. In addition, the Percent Effect was 3.04% in [6]; 11% in the experiment filed under Homo sapiens; 4.85% in experiment [7]; 14.6% in [8]; -5.36% in experiment [9].
As to `CCCn1nc(C)c(CNC(=O)C2COc3c(cccc3OC)C2)c1C` (centres undefined), the Percent Effect in experiment [1] was -3.57%; in experiment [2], 2.74%; in [3] it was -2.55%; in experiment [4] it was 6.74%; with Trypanosoma cruzi, 1.19%; in experiment [5] it was -5.59%. The Percent Effect was 15.5% in [6]; 10.2% in the experiment listed under Homo sapiens; 6.25% in experiment [7]; 16.1% in experiment [8]; -3.25% in experiment [9].
`CN(C)S(=O)(=O)N1CCC2(CCCN(Cc3ccc(F)cc3)C2=O)C1` (centres undefined): the Percent Effect is -4.94% in [1]; 8.22% in experiment [2]; -3.06% in [3]; 5.14% in experiment [4]; 5.16% in the experiment on Trypanosoma cruzi; 2.4% in [5]. Besides, the Percent Effect in experiment [6] is 5.22%; in the experiment filed under Homo sapiens it was 4%; in experiment [7] it was 5.21%; in [8], -1.24%; in experiment [9] it was -6.71%.
Consider `COC[C@@H]1CC[C@H]2[C@H](CCN2C(=O)c2ccncc2F)O1`, for which the Percent Effect in experiment [1] is -5.45%; in experiment [2], 2.7%; in experiment [3] it was -0.0287%; in [4], 17.9%; in the experiment on Trypanosoma cruzi it was 2.05%; in [5], 2.73%. The Percent Effect was -4.21% in experiment [6]; -15.4% in the experiment filed under Homo sapiens; 5.38% in experiment [7]; 13.6% in [8]; -2.68% in experiment [9].
